Results from PubChem BioAssay AID1159580 (chemical genetic matrix, 2015).
The campaign covered roughly 5,500 compounds. About 2,000 (36%) were called active. Inconclusive results (about 18%) are left out. The list shows a part of the results. Unmarked numbers belong to inactive results. No stated cut-off is given here; in the data, active means normalized growth mostly below about 0.91 (no sharp cut-off); inconclusive means no clear call, values can overlap the other calls; inactive means mostly above about 0.92.

Assay: chemical genetic growth profiling, strain panel (AID 1159580);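 further: tested at 20 µM; growth read once vehicle control cultures reached saturation at 30 °C; 1 = growth at the plate median or of vehicle wells; lower values mean less growth of the strain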
Conditions: growth OD

Question: What does the source list for CCCCCCc1ccc(O)cc1O?
Answer: normalized growth (S. cerevisiae deletion strains, locus YJL187C, strain SWE1, hits give low values): 0.952; normalized growth (S. cerevisiae deletion strains, locus YJR043C, strain POL32, hits give low values): 0.876; normalized growth (S. cerevisiae deletion strains, locus YJR066W, strain TOR1, hits give low values): 0.813 (active); normalized growth (S. cerevisiae deletion strains, locus YKL009W, strain mrt4, hits give low values): 0.868 (active); normalized growth (S. cerevisiae deletion strains, locus YKL068W, hits give low values): 0.967; normalized growth (S. cerevisiae deletion strains, locus YKL085W, strain MDH1 (second series), hits give low values): 0.954; normalized growth (S. cerevisiae deletion strains, locus YKL085W, strain MDH1, hits give low values): 0.954; normalized growth (S. cerevisiae deletion strains, locus YKL160W, strain elf1, hits give low values): 0.901 (active); normalized growth (S. cerevisiae deletion strains, locus YKL190W, strain CNB1, hits give low values): 0.944; normalized growth (S. cerevisiae deletion strains, locus YKR001C, strain vps1, hits give low values): 0.325 (active); normalized growth (S. cerevisiae deletion strains, locus YKR026C, strain gcn3, hits give low values): 0.972; normalized growth (S. cerevisiae deletion strains, locus YKR091W, strain srl3, hits give low values): 0.973; normalized growth (S. cerevisiae deletion strains, locus YLL001W, strain dnm1, hits give low values): 0.935; normalized growth (S. cerevisiae deletion strains, locus YLL026W, hits give low values): 0.915 (active); normalized growth (S. cerevisiae deletion strains, locus YLL041C, strain sdh2, hits give low values): 0.973; normalized growth (S. cerevisiae deletion strains, locus YLR027C, strain aat2, hits give low values): 0.855 (active); normalized growth (S. cerevisiae deletion strains, locus YLR039C, strain RIC1, hits give low values): 0.291 (active); normalized growth (S. cerevisiae deletion strains, locus YLR058C, strain SHM2, hits give low values): 0.915; normalized growth (S. cerevisiae deletion strains, locus YLR102C, strain apc9, hits give low values): 0.955; normalized growth (S. cerevisiae deletion strains, locus YLR113W, strain HOG1, hits give low values): 0.744 (active); normalized growth (S. cerevisiae deletion strains, locus YLR221C, strain rsa3, hits give low values): 0.824 (active); normalized growth (S. cerevisiae deletion strains, locus YLR258W, strain gsy2, hits give low values): 0.891 (active); normalized growth (S. cerevisiae deletion strains, locus YLR262C, strain YPT6 (second series), hits give low values): 0.582 (active); normalized growth (S. cerevisiae deletion strains, locus YLR262C, strain YPT6, hits give low values): 0.449 (active); normalized growth (S. cerevisiae deletion strains, locus YLR268W, strain sec22, hits give low values): 0.913; normalized growth (S. cerevisiae deletion strains, locus YLR320W, strain mms22, hits give low values): 0.74 (active); normalized growth (S. cerevisiae deletion strains, locus YLR330W, strain CHS5, hits give low values): 0.872 (active); normalized growth (S. cerevisiae deletion strains, locus YLR342W, strain FKS1 (second series), hits give low values): 0.87; normalized growth (S. cerevisiae deletion strains, locus YLR342W, strain FKS1, hits give low values): 0.973; normalized growth (S. cerevisiae deletion strains, locus YLR357W, strain rsc2, hits give low values): 1.07; normalized growth (S. cerevisiae deletion strains, locus YLR370C, strain arc18, hits give low values): 0.925; normalized growth (S. cerevisiae deletion strains, locus YLR371W, strain rom2, hits give low values): 0.622 (active); normalized growth (S. cerevisiae deletion strains, locus YLR384C, strain iki3, hits give low values): 0.997; normalized growth (S. cerevisiae deletion strains, locus YLR418C, strain cdc73, hits give low values): 0.767 (active); normalized growth (S. cerevisiae deletion strains, locus YML016C, strain PPZ1, hits give low values): 0.947; normalized growth (S. cerevisiae deletion strains, locus YML032C, strain rad52, hits give low values): 0.784 (active); normalized growth (S. cerevisiae deletion strains, locus YML120C, strain ndi1, hits give low values): 0.836 (active); normalized growth (S. cerevisiae deletion strains, locus YML124C, strain tub3, hits give low values): 0.934; normalized growth (S. cerevisiae deletion strains, locus YMR058W, strain fet3, hits give low values): 0.881 (active); normalized growth (S. cerevisiae deletion strains, locus YMR078C, strain ctf18, hits give low values): 0.912 (active); normalized growth (S. cerevisiae deletion strains, locus YMR125W, strain sto1, hits give low values): 1.04; normalized growth (S. cerevisiae deletion strains, locus YMR129W, hits give low values): 0.976; normalized growth (S. cerevisiae deletion strains, locus YMR205C, strain PFK2, hits give low values): 0.749 (active); normalized growth (S. cerevisiae deletion strains, locus YMR223W, strain ubp8, hits give low values): 0.801 (active); normalized growth (S. cerevisiae deletion strains, locus YMR231W, strain pep5, hits give low values): 0.999; normalized growth (S. cerevisiae deletion strains, locus YMR307W, strain GAS1, hits give low values): 0.563 (active); normalized growth (S. cerevisiae deletion strains, locus YNL067W, strain RPL9B, hits give low values): 0.779 (active); normalized growth (S. cerevisiae deletion strains, locus YNL071W, strain lat1, hits give low values): 0.64 (active); normalized growth (S. cerevisiae deletion strains, locus YNL183C, strain NPR1, hits give low values): 0.813 (active); normalized growth (S. cerevisiae deletion strains, locus YNL209W, strain ssb2, hits give low values): 0.972; normalized growth (S. cerevisiae deletion strains, locus YNL233W, strain BNI4, hits give low values): 0.858 (active); normalized growth (S. cerevisiae deletion strains, locus YNL248C, strain rpa49, hits give low values): 0.84 (active); normalized growth (S. cerevisiae deletion strains, locus YNL250W, strain rad50, hits give low values): 0.986; normalized growth (S. cerevisiae deletion strains, locus YNL271C, strain bni1, hits give low values): 0.952; normalized growth (S. cerevisiae deletion strains, locus YNL298W, strain CLA4, hits give low values): 0.831 (active); normalized growth (S. cerevisiae deletion strains, locus YNL307C, strain MCK1, hits give low values): 0.322 (active); normalized growth (S. cerevisiae deletion strains, locus YNL322C, strain KRE1 (second series), hits give low values): 0.927; normalized growth (S. cerevisiae deletion strains, locus YNR049C, strain mso1, hits give low values): 0.978; normalized growth (S. cerevisiae deletion strains, locus YNR052C, strain pop2, hits give low values): 0.77 (active); normalized growth (S. cerevisiae deletion strains, locus YOL012C, strain htz1): 1.21; normalized growth (S. cerevisiae deletion strains, locus YOL147C, strain pex11, hits give low values): 0.803 (active); normalized growth (S. cerevisiae deletion strains, locus YOR001W, strain rrp6, hits give low values): 0.876 (active); normalized growth (S. cerevisiae deletion strains, locus YOR061W, strain CKA2, hits give low values): 0.962; normalized growth (S. cerevisiae deletion strains, locus YOR069W, strain VPS5, hits give low values): 0.97; normalized growth (S. cerevisiae deletion strains, locus YOR070C, strain gyp1, hits give low values): 0.95; normalized growth (S. cerevisiae deletion strains, locus YOR080W, strain dia2, hits give low values): 0.969; normalized growth (S. cerevisiae deletion strains, locus YOR083W, strain WHI5, hits give low values): 0.908; normalized growth (S. cerevisiae deletion strains, locus YOR106W, strain vam3, hits give low values): 0.837 (active); normalized growth (S. cerevisiae deletion strains, locus YOR136W, strain idh2, hits give low values): 0.928; normalized growth (S. cerevisiae deletion strains, locus YOR144C, strain elg1, hits give low values): 0.861 (active); normalized growth (S. cerevisiae deletion strains, locus YOR184W, strain ser1, hits give low values): 0.685 (active); normalized growth (S. cerevisiae deletion strains, locus YOR231W, strain MKK1, hits give low values): 0.801 (active); normalized growth (S. cerevisiae deletion strains, locus YOR265W, strain rbl2, hits give low values): 0.957; normalized growth (S. cerevisiae deletion strains, locus YOR270C, strain vph1, hits give low values): 0.73 (active); normalized growth (S. cerevisiae deletion strains, locus YOR290C, strain snf2, hits give low values): 0.819 (active); normalized growth (S. cerevisiae deletion strains, locus YOR316C, strain cot1, hits give low values): 0.956; normalized growth (S. cerevisiae deletion strains, locus YPL051W, strain arl3, hits give low values): 0.705 (active); normalized growth (S. cerevisiae deletion strains, locus YPL078C, strain atp4, hits give low values): 0.891 (active); normalized growth (S. cerevisiae deletion strains, locus YPL106C, strain sse1, hits give low values): 1.05; normalized growth (S. cerevisiae deletion strains, locus YPL240C, strain hsp82, hits give low values): 0.924 (active); normalized growth (S. cerevisiae deletion strains, locus YPL241C, strain CIN2, hits give low values): 0.953; normalized growth (S. cerevisiae deletion strains, locus YPL256C, strain CLN2, hits give low values): 0.782 (active); normalized growth (S. cerevisiae deletion strains, locus YPR119W, strain clb2, hits give low values): 0.956; normalized growth (S. cerevisiae deletion strains, locus YPR141C, strain kar3, hits give low values): 0.963; normalized growth (S. cerevisiae deletion strains, locus YPR163C, strain tif3, hits give low values): 0.906 (active); normalized growth (S. cerevisiae deletion strains, locus YPR167C, strain met16, hits give low values): 0.868 (active); normalized growth (S. cerevisiae deletion strains, strain wtn01, hits give low values): 0.768 (active); normalized growth (S. cerevisiae strains, strain wild type, hits give low values): 0.926
